Results as given in PubChem BioAssay (NCI).
About 83,000 compounds went through this panel and 20% of them were active in at least one assay; those are over-represented in the sample as a whole.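 Testing used 96-well plates and a 48-hour single-concentration exposure. Example: -40 means 40% of the starting cells died.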 Calls of active or inactive are those of the source. The calls were made as follows: active = growth percent below 10; inactive = the rest.

Legend:
Assay in all cases: NCI-60 one-dose screen, 48 h (100 = growth as untreated, 0 = no growth, -100 = all killed)
Conditions in all cases: 10 µM unless noted
[1] = test system: SR leukemia
[2] = test system: RPMI-8226 leukemia
[3] = test system: OVCAR-5 ovarian
[4] = test system: OVCAR-4 ovarian
[5] = test system: SK-OV-3 ovarian
[6] = test system: IGROV1 ovarian
[7] = test system: OVCAR-3 ovarian
[8] = test system: HS 578T breast
[9] = test system: NCI/ADR-RES ovarian
[10] = test system: T-47D breast
[11] = test system: BT-549 breast
[12] = test system: MDA-MB-435 melanoma
[13] = test system: SW-620 colon
[14] = test system: MCF7 breast
[15] = test system: HCT-116 colon
[16] = test system: HCC-2998 colon
[17] = test system: KM12 colon

Measured: growth

CC1(C)CC2=C3C=C[C@@H]4[C@@]5(C)CC[C@H](O)C(C)(C)[C@@H]5CC[C@@]4(C)[C@]3(C)CC[C@@]2(C(=O)O)CC1=O
active: [2] 4.49%
inactive: [1] 50.5% | [3] 99.5% | [4] 38% | [5] 75.9% | [6] 35.3% | [7] 22.2% | [8] 73% | [9] 61.2% | [10] 42.2% | [11] 36.7% | [12] 39.4% | [13] 43.8% | [14] 31.9% | [15] 12.8% | [16] 70.3% | [17] 42.6%

C(/C=C/c1ccccc1)=Nc1ccc(CCc2ccc(N=C/C=C/c3ccccc3)cc2)cc1
inactive: [1] 47.3% | [2] 94.5% | [3] 93.6% | [4] 101% | [5] 98.6% | [6] 85.8% | [7] 132% | [8] 108% | [9] 80.9% | [10] 97.5% | [11] 91.9% | [12] 115% | [13] 51.6% | [14] 69.2% | [15] 54.1% | [16] 108% | [17] 106%

COc1ccc2nc3cc(Cl)ccc3c(NCCN)c2c1
inactive: [5] 69.3% | [8] 91.7% | [9] 19%
active: [1] -45.4% | [2] -23.6% | [3] -61.6% | [4] -86% | [6] -27% | [7] -84.8% | [10] -72.3% | [11] -45.7% | [13] -68.9% | [14] -70.2% | [15] -73.2% | [16] -73.2% | [17] -64%

CN(C)c1ccc(/C=C/C(=O)c2ccccc2)cc1
inactive: [1] 25.1% | [2] 76.4% | [3] 113% | [4] 101% | [5] 96.9% | [6] 99.2% | [7] 90.2% | [8] 98.4% | [10] 68.5% | [11] 81.3% | [12] 28.6% | [13] 63.5% | [14] 44.7% | [15] 67.5% | [16] 97.5% | [17] 51.4%

Cc1nc2sc(C(=O)Nc3cccc(Cl)c3)c(N)c2cc1C(O)c1ccccc1 (stereo not given)
inactive: [2] 11.3% | [3] 41.4% | [4] 71.6% | [5] 40.6% | [6] 28.7% | [8] 19% | [10] 50.6% | [11] 52.6% | [13] 33.1% | [14] 21.9% | [15] 13.9% | [16] 17.8% | [17] 18.3%
active: [1] 8.06% | [7] 6.3% | [9] 5.21% | [12] 5.16%

CC1=C(C(=O)n2c3ccccc3c3ccccc32)C(c2cccc([N+](=O)[O-])c2)C(C(=O)n2c3ccccc3c3ccccc32)=C(C)N1
inactive: [1] 68.5% | [2] 93.4% | [3] 99.2% | [4] 103% | [5] 97.7% | [6] 98.4% | [7] 100% | [8] 96.5% | [9] 98.7% | [10] 80.5% | [11] 102% | [12] 117% | [13] 100% | [14] 94.8% | [15] 91.8% | [16] 102% | [17] 94.8%

O=C1/C(=C/c2ccc(C(F)(F)F)cc2)COc2ccc(O)cc21
inactive: [3] 96.5% | [4] 82.7% | [5] 116% | [6] 82.5% | [7] 94.8% | [8] 95.8% | [9] 94.3% | [10] 78% | [11] 72.8% | [12] 87.7% | [15] 33.2% | [16] 94.1% | [17] 52.2%
active: [1] 9.82% | [2] -23.2% | [13] 1.98% | [14] 6.03%

O=C(N=Nc1c(O)[nH]c2ccccc12)Nc1ccc(Cl)cc1
inactive: [1] 79.1% | [2] 56.1% | [3] 86% | [4] 98.2% | [5] 96.5% | [6] 80.2% | [7] 97.5% | [8] 95.1% | [9] 110% | [10] 87.2% | [11] 103% | [13] 90.3% | [14] 76.3% | [15] 94.4% | [16] 99% | [17] 81.1%

COc1ccc2nc3ccccc3c(NCc3ccccc3)c2c1
active: [1] 4.27% | [2] -30.9% | [14] 4.29% | [16] -35.5%
inactive: [3] 29% | [4] 40.8% | [5] 44.5% | [6] 16.4% | [7] 41% | [8] 25.2% | [9] 18.3% | [10] 35.3% | [11] 50.3% | [12] 33.8% | [13] 19.5% | [15] 14.8% | [17] 36.5%

O=C1Nc2ccccc2/C1=C/c1cn(C[C@@H](O)Cn2c3ccccc3c(=O)c3ccccc32)c2ccccc12
inactive: [1] 66.3% | [2] 67.1% | [3] 86.7% | [4] 88% | [5] 73.3% | [6] 53.7% | [7] 73.5% | [8] 62.8% | [9] 85.4% | [10] 62.7% | [11] 73.3% | [12] 85.1% | [13] 78.7% | [14] 45.9% | [15] 57.7% | [16] 76.1% | [17] 68.2%

COCCCOc1cc(C[C@@H](C[C@H](N)[C@@H](O)C[C@H](C(=O)NCC(C)(C)C(N)=O)C(C)C)C(C)C)ccc1OC
inactive: [1] 103% | [2] 111% | [3] 110% | [4] 101% | [5] 113% | [6] 111% | [7] 116% | [8] 71.3% | [9] 103% | [10] 107% | [11] 110% | [12] 98.9% | [13] 105% | [14] 95.1% | [16] 102% | [17] 109%

CC[C@H](CC[C@@H](C)[C@H]1CC[C@H]2[C@@H]3CC[C@@H]4CC(=O)/C(=C\c5ccncc5)C[C@]4(C)[C@H]3CC[C@]12C)C(C)C
inactive: [1] 87.5% | [2] 92.2% | [3] 104% | [4] 110% | [5] 99.7% | [6] 104% | [7] 106% | [8] 98.8% | [9] 104% | [10] 100% | [11] 95.2% | [12] 101% | [13] 102% | [14] 95.7% | [15] 103% | [16] 104% | [17] 102%

Cc1ccc2[nH]c(=O)c3c(c2c1)OC(N)=C(C#N)C31C(=O)c2cccc3cccc1c23 (stereo not given)
inactive: [1] 92.9% | [2] 97.8% | [3] 97.4% | [4] 89.4% | [5] 105% | [6] 90% | [8] 93.9% | [9] 102% | [10] 85.8% | [11] 102% | [13] 101% | [14] 88.2% | [15] 101% | [16] 106% | [17] 94.4%

CCNCc1ccc(O)c2ncccc12
inactive: [1] 19% | [2] 24.2% | [3] 64.7% | [4] 17.8% | [5] 27.9% | [6] 46% | [7] 37.7% | [8] 39.9% | [9] 27.3% | [10] 27.3% | [11] 40.8% | [12] 16.6% | [13] 33.1% | [14] 17.3% | [15] 21.6% | [16] 45.9%

COc1ccc2c(c1)c(-c1nonc1-c1c[nH]c3ccc(Br)cc13)cn2C
active: [12] 6.34%
inactive: [1] 14.6% | [2] 45.5% | [3] 55.3% | [4] 55.1% | [5] 58.4% | [6] 52.7% | [7] 41.1% | [8] 59.1% | [9] 34.9% | [10] 25.7% | [11] 63.6% | [13] 33.7% | [14] 24.9% | [15] 31.6% | [16] 38.7% | [17] 14.5%

O=C1/C(=C/c2ccccc2[N+](=O)[O-])COc2ccc(O)cc21
active: [2] 3.29% | [3] -19% | [6] -0.209% | [7] 7.73% | [8] 5.1% | [9] 2.55% | [12] -34.2% | [13] -57.8% | [15] -13.8%
inactive: [1] 22.2% | [4] 15.6% | [5] 77.7% | [10] 18% | [11] 26.7% | [14] 10.9% | [17] 25.4%

CC1(C)CC[C@]2(C(=O)N3CCOCC3)CC[C@]3(C)C(=CC[C@@H]4[C@@]5(C)C/C(=C/c6ccncc6)C(=O)C(C)(C)[C@@H]5CC[C@]43C)[C@@H]2C1
active: [1] -31.3% | [2] -33.5% | [11] -2.62% | [12] 6.81% | [14] 8.43% | [15] -32.6% | [16] -24.5% | [17] 6.58%
inactive: [3] 30.3% | [4] 14.2% | [5] 28.9% | [6] 33.1% | [8] 27.5% | [10] 20.2% | [13] 10.4%

Cc1cc2oc(=O)cc(CP(=O)(O)O)c2cc1O
inactive: [1] 106% | [2] 118% | [3] 94% | [4] 103% | [5] 105% | [6] 91.6% | [7] 102% | [8] 94.5% | [9] 105% | [10] 98.8% | [11] 105% | [12] 99.9% | [13] 91.3% | [14] 88.9% | [15] 100% | [16] 103% | [17] 102%

CC[C@H](C)[C@H](NC(=O)[C@H](CCCNC(=N)N)NC(=O)[C@H](Cc1c[nH]c2ccccc12)NC(=O)[C@@H](NC(=O)[C@H](CCCCN)NC(=O)[C@H](CCCCN)NC(=O)[C@@H](NC(=O)[C@@H](NC(=O)[C@@H](NC(=O)[C@H](CCCCN)NC(=O)[C@H](Cc1ccccc1)NC(=O)[C@H](CCCCN)NC(=O)[C@H](CCCCN)NC(=O)[C@H](Cc1ccccc1)NC(=O)[C@@H](NC(=O)[C@@H](N)CCCCN)[C@@H](C)CC)[C@@H](C)O)[C@@H](C)CC)[C@@H](C)CC)C(C)C)C(=O)N[C@@H](Cc1ccccc1)C(=O)NCC(=O)N[C@@H](CCCNC(=N)N)C(=O)N[C@@H](Cc1ccccc1)C(N)=O
inactive: [5] 13.9% | [11] 32.5% | [16] 10.6%
active: [1] 1.72% | [2] -18% | [3] -46.1% | [4] -31.3% | [6] -25.8% | [7] -23.8% | [8] -21.3% | [9] -11.9% | [10] -30.1% | [12] -17% | [13] -14.9% | [14] -17% | [15] -3.28% | [17] -25.6%

CN(Cc1cnc2nc(N)nc(N)c2n1)c1c(Cl)cc(C(=O)NC(CCC(=O)O)C(=O)O)cc1Cl (stereo not given)
inactive: [1] 42.4% | [2] 45.3% | [3] 48.7% | [4] 55.1% | [5] 56.3% | [6] 28.3% | [7] 48.1% | [8] 66.1% | [9] 35.1% | [10] 53.2% | [11] 21.9% | [12] 25.7% | [13] 29.1% | [14] 19.2% | [15] 18.9% | [16] 20.9% | [17] 29.6%
